Test results from PubChem BioAssay (EPA / NIEHS).
A structure can be active in one record and inactive in another. Active and inactive are the calls of the source. Rule for the calls: active = hit-call score of the fitted dose curve at least 0.9, where 1 is the maximum; inactive = score below 0.9.

Experiment: ATG_SREBP_CIS: Attagene CIS-FACTORIAL HepG2 Assay for human Sterol Regulatory Element Binding (SREBP) (AID 2282962)
Settings: HepG2 Attagene cis-factorial SREBP reporter, mRNA; actives raise or lower the signal
Protocol: ATG_CIS is a cell-based, multiplexed-readout assay that uses HepG2, a human liver cell line, with measurements taken at 24 hours after chemical dosing in a 24-well plate.ATG_SREBP_CIS is one of 52 assay component(s) measured or calculated from the ATG_CIS assay. It is designed to make measurements of mRNA induction, a form of inducible reporter, as detected with fluorescence intensity signals by Reverse transcription polymerase chain reaction (RT-PCR) and Capillary electrophoresis technology.Data from the assay component ATG_SREBP_CIS was analyzed into 1 assay endpoint. This assay endpoint, ATG_SREBP_CIS, was analyzed with bidirectional fitting relative to DMSO as the negative control and baseline of activity. Using a type of inducible reporter, measures of mRNA for gain or loss-of-signal activity can be used to understand the reporter gene at the transcription factor-level as they relate to the gene SREBF1. Furthermore, this assay endpoint can be referred to as a primary readout, because this assay has produced multiple assay endpoints where this one serves a reporter gene function. To generalize the intended target to other relatable targets, this assay endpoint is annotated to the dna binding intended target family, where the subfamily is basic helix-loop-helix leucine zipper.
Human liver HepG2 cells are transiently transfected with multiple reporter transcription units (MRTUs) in 6-well plates using FuGene 6 reagent (Roche; 3 ml FuGene/1 mg DNA). The MRTU constructs are regulated by a cis-regulating element (promoter). […] A major difference between the CIS and TRANS system is that in CIS activities of endogenous TFs are measured, whereas the TRANS assay evaluates changes in activities of exogenous, chimeric NR-Gal4 proteins. […] At the end of 24 hour incubation, total RNA was isolated using TriZol reagent (Invitrogen). The isolated RNA is then reverse-transcribed using oligo(dT) primer and Mo-MLV reverse transcriptase (Invitrogen) with DNAse I (Ambion) treatment for 30 min. The one-tenth of the produced cDNA was amplified by PCR using Taq DNA polymerase (Invitrogen) and two reporter sequence-specific primers. The PCR products were fluorescently labeled by primer extension with 6-arboxyfluorescein (6-FAM) 5'-labeled reporter sequence-specific primer (2 min at 95 C, 20 s at 68 C and 10 min at 72 C) and these products were digested with 5U of HpaI (New England Biolabs) for 2h at 37 C. The fragments were purified using Qiaquick PCR columns (Qiagen), analyzed on an ABI 3130xL genetic analyzer (Applied Biosystems) with peak positions identified by using a set of X-rhodamine (ROX)-labeled MapMarker1000 molecular weight standards (BioVentures). The raw capillary electrophoresis data was processed using Attagraph software (Attagene).
For `C=C(c1ccc(C(=O)O)cc1)c1cc2c(cc1C)C(C)(C)CCC2(C)C`, the outcome was “inactive”. With `Cc1cc(C(=C2C=CC(=Nc3ccc(S(=O)(=O)O)cc3)C=C2)c2ccc(Nc3ccc(S(=O)(=O)O)cc3)cc2)cc(S(=O)(=O)O)c1N` the outcome was “inactive”. In the case of `CCCCCCCC(OC)OC`, the outcome is reported as “inactive”. For `O=S(=O)(O)c1ccc2cc(O)ccc2c1`, the outcome was “inactive”. With `COC(O)c1ccccc1` (stereo not given) the outcome was “inactive”. In the case of `O=CC(F)(F)C(F)(F)C(F)(F)C(F)F`, the outcome is reported as “inactive”. In the case of `Brc1ccc(Oc2ccc(Br)cc2Br)cc1`, the outcome is reported as “inactive”. In the case of `CN(C)c1ccc(C(=C2C=CC(=[N+](C)C)C=C2)c2ccccc2)cc1`, the outcome is reported as “inactive” and the AC50 is reported as 9.9 µM (active). In the case of `CCC(=O)C=Cc1ccc(OC)cc1`, the outcome is reported as “inactive”. In the case of `Oc1ccc(Cc2ccccc2O)cc1`, the outcome is reported as “inactive”. With `Clc1ccc2c(Cl)ccnc2c1` the outcome was “inactive”. With `CCCCCCC(C)(C)C(=O)O` the outcome was “inactive”. For `Oc1c(Cl)cc(Cl)cc1Sc1cc(Cl)cc(Cl)c1O`, the outcome was “inactive”. In the case of `C=CCOCC(CO)(CO)CO`, the outcome is reported as “inactive”. For `COc1ccc(C#N)cc1`, the outcome was “inactive”. With `CCCCc1ccc2ccccc2c1S(=O)(=O)O` the outcome was “inactive”. With `CCCCC(CC)C(=O)OCCOCCOCCOCCOC(=O)C(CC)CCCC` (stereo not given) the outcome was “inactive”. With `CC(C)c1c(C(=O)Nc2ccccc2)c(-c2ccccc2)c(-c2ccc(F)cc2)n1CC[C@@H](O)C[C@@H](O)CC(=O)O` the outcome was “inactive” and the AC50 was 0.156 µM (active). With `Cc1ccccc1C(OCCN(C)C)c1ccccc1` (stereo not given) the AC50 was 48.6 µM (active) and the outcome was “inactive”. With `COc1cc(OC)nc(NC(=O)NS(=O)(=O)Nc2ccccc2C(=O)N(C)C)n1` the outcome was “inactive”. With `O=CC(F)(F)C(F)(F)C(F)(F)F` the outcome was “inactive”. With `CC(C)(c1ccc(Oc2ccc(N)cc2)cc1)c1ccc(Oc2ccc(N)cc2)cc1` the outcome was “inactive”. With `O=C(NCc1ncc(C(F)(F)F)cc1Cl)c1c(Cl)cccc1Cl` the AC50 was 10.1 µM (active). In the case of `OCCN1CN(CCO)CN(CCO)C1`, the outcome is reported as “inactive”. In the case of `CC1COCc2cc3c(cc21)C(C)(C)C(C)C3(C)C` (stereo not given), the outcome is reported as “inactive”. With `CNNCc1ccc(C(=O)NC(C)C)cc1` the outcome was “inactive”. In the case of `Oc1cccc2c(O)cccc12`, the outcome is reported as “inactive”. In the case of `CC(C)(C)C1CCCCC1O` (stereo not given), the outcome is reported as “inactive”. For `O=C1OC(=O)c2cc(-c3ccc4c(c3)C(=O)OC4=O)ccc21`, the outcome was “inactive”. For `Cc1cccc2c1ccc1ccccc12`, the outcome was “inactive”. With `C=CC(=O)OCCC(F)(F)C(F)(F)C(F)(F)C(F)(F)C(F)(F)C(F)(F)F` the outcome was “inactive”. With `CCC1CO1` (stereo not given) the outcome was “inactive”. For `CC(C)(C)c1ccc(O)c(O)c1`, the AC50 was 57.1 µM (active) and the outcome was “inactive”. With `CCOC(OCC)C(=O)c1ccccc1` the outcome was “inactive”. For `Clc1ccc(Nc2nnc(Cc3ccncc3)c3ccccc23)cc1`, the outcome was “inactive”. With `NNc1nc(-c2ccc([N+](=O)[O-])cc2)cs1` the outcome was “inactive”.
